Some of the results follow. Unmarked numbers belong to inactive results. Calls of active or inactive are those of the source.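 Rule for the calls: active = activation above the solvent-only control wells' mean plus 3 SD (cut at about 11% in these data); inactive = the rest.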
Target: Neuropeptide Y receptor type 2 (Homo sapiens) (UniProt P49146)
Test: human Y2 receptor agonism – cell-based, fluorescence, counter-screen for NPY-Y1 potentiator project (AID 1698);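 note: 0% = DMSO with isoproterenol and 100% = 40 nM NPY maximal response; agonism lowers cAMP so well fluorescence drops in active wells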
Details: HEK293 Y2-CNGC, membrane potential fluorescence, agonist mode; at 3.6 µM; stronger effect = higher value

Neuropeptide Y receptor type 2 (Homo sapiens), sequence (P49146 whole entry, looked up): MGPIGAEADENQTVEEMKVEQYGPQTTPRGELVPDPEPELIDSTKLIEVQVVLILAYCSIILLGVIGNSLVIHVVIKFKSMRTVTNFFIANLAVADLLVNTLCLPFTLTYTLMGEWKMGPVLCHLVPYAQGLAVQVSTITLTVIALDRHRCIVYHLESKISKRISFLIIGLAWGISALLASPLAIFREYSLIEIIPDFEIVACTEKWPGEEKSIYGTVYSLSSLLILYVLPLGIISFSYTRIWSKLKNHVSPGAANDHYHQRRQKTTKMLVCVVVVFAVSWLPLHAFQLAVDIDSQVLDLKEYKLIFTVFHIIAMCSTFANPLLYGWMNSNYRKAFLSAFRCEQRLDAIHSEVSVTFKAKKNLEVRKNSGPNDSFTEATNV

CSC1=NP(=S)(SC)N(C)c2nc3n(c21)CCC3 (configuration not stated)
activation: 5.24%

Cc1nn(Cc2ccccc2Cl)c(Cl)c1C(=O)OC(C(=O)NC(N)=O)C(C)C (configuration not stated)
activation: 31.5% (active)

From PubChem BioAssay AID1698 (The Scripps Research Institute Molecular Screening Center, 2009)
